A number with no mark means an inactive call.
These molecules were tested on Vero E6 infected with SARS-CoV-2 (assay: SARS-CoV-2 infection rate relative to infected DMSO; higher = more infection, active = 60 or less). Conditions: 24 h.
Molecule `CCNC(=O)/C=C/c1cccc(Br)c1` [cinromide] (10 µM) has an SARS-CoV-2 infection rate of 96%.
`c1cc2c(cc1[C@H]1OC[C@H]3[C@@H]1CO[C@@H]3c1ccc3c(c1)OCO3)OCO2` [sesamin] (10 µM) showed an SARS-CoV-2 infection rate of 120%.
`CN(C)/C=N/c1c(I)cc(I)c(CCC(=O)O)c1I` [iopodic-acid] (10 µM) gave an SARS-CoV-2 infection rate of 104%.
Molecule `O=C1OCCN1/N=C/c1ccc([N+](=O)[O-])o1` [furazolidone] (10 µM) has an SARS-CoV-2 infection rate of 102%.
Molecule `CCCCC1(COC(=O)CCC(=O)O)C(=O)N(c2ccccc2)N(c2ccccc2)C1=O` [suxibuzone] (10 µM) has an SARS-CoV-2 infection rate of 94.5%.
Molecule `CC(C)(C)c1nc(-c2cccc(NS(=O)(=O)c3c(F)cccc3F)c2F)c(-c2ccnc(N)n2)s1` [dabrafenib] (10 µM) has an SARS-CoV-2 infection rate of 114%.
With `FC(F)(F)c1ccc(/C=C/c2nc(COc3ccc(CCCCn4ccnn4)cc3)co2)cc1` [mubritinib] (10 µM) the SARS-CoV-2 infection rate was 96%.
`COc1cc(OC)c(/C=C2/C(=O)Nc3ccccc32)c(OC)c1` (10 µM) was tested, and the SARS-CoV-2 infection rate was 96.5%.
Work on `CN(C)CCOc1ccc(-c2nc(-c3ccncc3)c(-c3ccc4c(c3)CC/C4=N\O)[nH]2)cc1` (10 µM) yielded an SARS-CoV-2 infection rate of 96%.
With `c1ccc([C@H]2CNCc3ccccc32)cc1` [4-phenyl-1,2,3,4-tetrahydroisoquinoline] (10 µM) the SARS-CoV-2 infection rate was 114%.
Work on `CC(C)NNC(=O)c1ccncc1` [iproniazid] (10 µM) yielded an SARS-CoV-2 infection rate of 108%.
For `Cc1nc(-c2ccc(OCC(C)C)c(C#N)c2)sc1C(=O)O` [febuxostat] (10 µM), the SARS-CoV-2 infection rate was 118%.
In the case of `NCC(CS(=O)(=O)O)c1ccc(Cl)cc1` (stereo not given) [saclofen] (10 µM), the SARS-CoV-2 infection rate is reported as 94.5%.
For `CC[C@H](Nc1ncnc2[nH]cnc12)c1nc2cccc(F)c2c(=O)n1-c1ccccc1` [idelalisib] (10 µM), the SARS-CoV-2 infection rate was 116%.
`C=CC(=O)Nc1cccc(Oc2nc(Nc3ccc(N4CCN(C)CC4)cc3)ncc2Cl)c1` (10 µM) was tested, and the SARS-CoV-2 infection rate was 118%.
Work on `O=c1[nH]cnc2c1ncn2[C@H]1CC[C@@H](CO)O1` [didanosine] (10 µM) yielded an SARS-CoV-2 infection rate of 112%.
Work on `CCOc1cc(N)c(Cl)cc1C(=O)NCC1CN(Cc2ccc(F)cc2)CCO1` (stereo not given) [mosapride] (10 µM) yielded an SARS-CoV-2 infection rate of 89.5%.
`CC(C)(C)c1ccc(-c2nc3c(N4CCN(Cc5ccc6nccnc6c5)CC4)cccc3[nH]2)cc1` (0.833333 µM) gave an SARS-CoV-2 infection rate of 102%.
In the case of `Nc1ccc(F)cc1NC(=O)c1ccc(CNC(=O)/C=C/c2cccnc2)cc1` [chidamide] (0.833333 µM), the SARS-CoV-2 infection rate is reported as 107%.
In the case of `CC(C)Nc1cccnc1N1CCN(C(=O)c2cc3cc(NS(C)(=O)=O)ccc3[nH]2)CC1` [delavirdine] (10 µM), the SARS-CoV-2 infection rate is reported as 110%.
`c1nc2c(NC3CCCCC3)nc(Nc3ccc(N4CCOCC4)cc3)nc2[nH]1` [reversine] (10 µM) gave an SARS-CoV-2 infection rate of 106%.
In the case of `CCCCCCCCCCCCCCCC[N+](C)(C)Cc1ccccc1` [benzyldimethylhexadecylammonium] (10 µM), the SARS-CoV-2 infection rate is reported as 80%.
`COc1cc(SC)ccc1C(=O)N1CCC(Cc2ccccc2)CC1` (10 µM) showed an SARS-CoV-2 infection rate of 104%.
In the case of `C#Cc1cccc(Nc2ncnc3cc(OC)c(OCCCCCCC(=O)NO)cc23)c1` (0.833333 µM), the SARS-CoV-2 infection rate is reported as 122%.
`Cc1ncc([N+](=O)[O-])n1CC(O)CN1CCOCC1` (stereo not given) [morinidazole] (10 µM) was tested, and the SARS-CoV-2 infection rate was 111%.
For `CC(=O)c1ccc2c(c1)N(CCCN(C)C)c1ccccc1S2` [acepromazine] (10 µM), the SARS-CoV-2 infection rate was 104%.
Molecule `COc1cc([C@@H]2c3cc4c(cc3[C@@H](O[C@@H]3O[C@@H]5CO[C@@H](c6cccs6)O[C@H]5[C@H](O)[C@H]3O)[C@H]3COC(=O)[C@H]23)OCO4)cc(OC)c1O` [teniposide] (10 µM) has an SARS-CoV-2 infection rate of 111%.
Work on `Cc1cc(S(=O)(=O)O)c2c(C)ccc(C(C)C)cc1-2` [sodium-gualenate] (10 µM) yielded an SARS-CoV-2 infection rate of 96.5%.
Molecule `COc1cc(Br)c(S(=O)(=O)Nc2ccc(C(F)(F)F)c(O[C@@H]3CCN(C)C3)c2)cc1OC` (10 µM) has an SARS-CoV-2 infection rate of 104%.
`CCn1cc(C(=O)O)c(=O)c2cc3c(cc21)OCO3` [oxolinic-acid] (10 µM) gave an SARS-CoV-2 infection rate of 96%.
With `CCc1ccc(OCc2ccccc2C(=O)Nc2ccc3nc(C)cc(N)c3c2)cc1` (0.833333 µM) the SARS-CoV-2 infection rate was 89%.
`CCCCOC(=O)c1ccccc1Nc1cccc(C(F)(F)F)c1` [ufenamate] (10 µM) showed an SARS-CoV-2 infection rate of 100%.
With `NCCCCN` [putrescine] (10 µM) the SARS-CoV-2 infection rate was 94%.
`CC(C)(Oc1ccc(CCNC(=O)c2ccc(Cl)cc2)cc1)C(=O)O` [bezafibrate] (10 µM) was tested, and the SARS-CoV-2 infection rate was 104%.
`COc1ccc(-c2cc(=O)c3c(OC)c(OC)c(OC)c(OC)c3o2)cc1OC` [nobiletin] (10 µM) was tested, and the SARS-CoV-2 infection rate was 110%.
Molecule `NC(=O)Nc1sc(-c2ccc(F)cc2)cc1C(N)=O` (0.833333 µM) has an SARS-CoV-2 infection rate of 95.5%.
`Nc1ncnc2c1ncn2[C@@H]1O[C@H](COP(=O)(O)O)[C@@H](O)[C@H]1O` [adenosine-phosphate] (10 µM) was tested, and the SARS-CoV-2 infection rate was 113%.
`Nc1ncnc2c1nc(Br)n2[C@@H]1O[C@@H]2COP(=O)(O)O[C@H]2[C@H]1O` [8-bromo-cAMP] (10 µM) gave an SARS-CoV-2 infection rate of 102%.
With `C#C[C@]1(O)C=C[C@H]2[C@@H]3CCC4=CC(=O)CC[C@@H]4[C@H]3CC[C@@]21CC` [gestodene] (10 µM) the SARS-CoV-2 infection rate was 107%.
In the case of `C=CC[N@@+]12CC[C@@]34c5ccccc5N5/C=C6/[C@H]7C[C@H]8[C@@]9(CC[N@@+]8(CC=C)C/C7=C/CO)c7ccccc7N(/C=C(/[C@@H](C[C@@H]31)/C(=C\CO)C2)[C@H]54)[C@@H]69` [alcuronium] (10 µM), the SARS-CoV-2 infection rate is reported as 114%.

From the supplement of paper PMC13380429
